# Experimental data: PubChem BioAssay (NCATS)
# Values joined by “and” are separate entries in the source; they are usually repeats but may differ in a detail not shown here. Equal values may be shown once. Inconclusive results are not listed. Entries that show only a call come without a potency. Active and inactive are the calls of the source. Unless noted, the call rests on the fitted dose curve; in most records, active means well fitted curve in the direction sought with a large enough effect; inconclusive means small, poorly fitted or top-dose-only effect, or another doubt; inactive means no such curve, though single readings can be large; an effect the other way counts as inactive or inconclusive.
# Key:
# [1] = qHTS Assay for Lipid Storage Modulators (AID 1519; calls by dose curve); details: Drosophila S3 cells, BODIPY lipid droplet/cell ratio, laser cytometry, cells loaded with oleic acid
# Method in brief: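 Cells seeded at 5,000 per well were treated with compounds over a concentration series and loaded with oleic acid (400 uM, as added). Lipid droplet fluorescence (488 nm excitation, 500-530 nm channel) was read by laser-scanning cytometry and normalized to 20 uM Triacsin C.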
# [2] = Counterscreen for APE1 Inhibitors: Fluorescent Dye Displacement Validation Assay (AID 1707); details: fluorescent dye displacement from DNA; series mostly up to 57.1 µM
# Method in brief: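 Assay buffer: Tris-HCl pH7.5 with 50mM NaCl, 2 mM MgCl2, 0.01% Tween-20. Dye 250 nM, duplex 50 nM final. Readout: decrease in ThO endpoint fluorescence, 480 nm excitation, 540 nm emission.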
# [3] = qHTS for differential inhibitors of proliferation of Plasmodium falciparum line 7G8 (AID 1815); details: Plasmodium falciparum 7G8 proliferation inhibition; series mostly up to 28.7 µM;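 further: parasite growth measured after three days of incubation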; further: potency means the concentration at half of the fitted maximal effect
# [4] = qHTS for differential inhibitors of proliferation of Plasmodium falciparum line GB4 (AID 1816); details: Potency: Plasmodium falciparum GB4 proliferation inhibition; series mostly up to 28.7 µM;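 further: parasite growth measured after 72 h incubation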; further: potency means the concentration at half of the fitted maximal effect
# [5] = qHTS for differential inhibitors of proliferation of Plasmodium falciparum line 3D7 (AID 1876); further: potency means the concentration at half of the fitted maximal effect; details: P. falciparum 3D7 proliferation inhibition; series mostly up to 28.7 µM
# [6] = qHTS for differential inhibitors of proliferation of Plasmodium falciparum line D10 (AID 1877); details: series mostly up to 28.7 µM;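 further: parasites grown with compound for 72 h before DNA staining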; further: potency means the concentration at half of the fitted maximal effect
# [7] = qHTS for differential inhibitors of proliferation of Plasmodium falciparum line Dd2 (AID 1882); details: Potency: Plasmodium falciparum Dd2 proliferation inhibition; series mostly up to 28.7 µM; further: nearly all actives have a fitted effect of over 65% in size; further: potency means the concentration at half of the fitted maximal effect;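 on activity change, negative = inhibition: compound exposure of 72 h on infected erythrocytes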
# Method in brief: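 SYBR Green I DNA fluorescence read-out, ex 485/em 535 nm. Signals were normalized to 0.29 uM artemisinin and DMSO wells, then corrected using vehicle-only plates flanking each stack. Parasite growth ran 72 h in erythrocytes before lysis.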
# [8] = qHTS for differential inhibitors of proliferation of Plasmodium falciparum line W2 (AID 1883); details: Potency: Plasmodium falciparum W2 proliferation inhibition; series mostly up to 28.7 µM;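 further: parasites grown with compound for 72 h before lysis and staining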; further: potency means the concentration at half of the fitted maximal effect
# [9] = target: DNA repair nuclease/redox regulator APEX1 (Homo sapiens) (UniProt P27695); assay: qHTS Validation Assay for Inhibitors of the Human Apurinic/apyrimidinic Endonuclease 1 (APE1) (AID 1705;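 further: TAMRA fluorescence gain over two minutes as APE1 cuts a quenched THF abasic duplex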); details: purified APE1 endonuclease activity, fluorescence, titration; series mostly up to 57.1 µM
# DNA repair nuclease/redox regulator APEX1 (Homo sapiens), sequence (P27695 whole entry, looked up): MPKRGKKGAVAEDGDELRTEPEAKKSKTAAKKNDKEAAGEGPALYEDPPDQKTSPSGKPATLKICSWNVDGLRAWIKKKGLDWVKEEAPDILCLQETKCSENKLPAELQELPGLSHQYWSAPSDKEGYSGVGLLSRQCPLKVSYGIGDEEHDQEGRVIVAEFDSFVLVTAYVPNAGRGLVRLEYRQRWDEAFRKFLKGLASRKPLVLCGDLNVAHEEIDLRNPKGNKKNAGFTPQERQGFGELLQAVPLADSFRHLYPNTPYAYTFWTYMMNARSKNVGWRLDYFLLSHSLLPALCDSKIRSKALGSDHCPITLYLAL
# Method in brief: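 qHTS, 1536-well. APE1 + cpd 15 min RT → 50 nM TAMRA/BHQ-2 THF-abasic dsDNA substrate → kinetic fluorescence, 3 reads/60 s; delta(read3−read1) = reaction progress. No-enzyme buffer = negative control.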
# [10] = target: Endonuclease 4 (Escherichia coli (strain K12)) (UniProt P0A6C1); assay: Counterscreen for APE1 Inhibitors: qHTS Validation Assay for Inhibitors of Endonuclease IV (AID 1708); details: E. coli endonuclease IV, DNA cleavage fluorescence; series mostly up to 57.1 µM
# Method in brief: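 Enzymatic AP-site incision assay using a double-stranded THF substrate labelled with TAMRA and BHQ-2; released fluorescence signals activity. Enzyme 2 nM, substrate 50 nM, 15 min compound preincubation.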
# [11] = measured here: cell count channel max response
# [12] = measured here: lipid channel max response
Structure (SMILES),"activity change, negative = inhibition ([1]; at 57.5 µM (top of the series))","max response [1, 11]","max response [1, 12]",outcome [2],Potency [3],Potency [4],Potency [5],Potency [6],Potency [7],Potency [8],Potency [9],Potency [10],"activity change, negative = inhibition ([1]; at 25.7 µM (top of the series))"
CCNC(=O)N1CCN(CCCC(c2ccc(F)cc2)c2ccc(F)cc2)CC1,-0.161% (inactive),-45.7%,-48.7%,inactive,1.58 µM (active),1.12 µM (active),0.891 µM (active),2.51 µM (active),3.16 µM (active),0.282 µM (active),–,–,–
O=C(CCCN1CCC(O)(c2cccc(C(F)(F)F)c2)CC1)c1ccc(F)cc1,–,–,–,inactive,3.55 µM (active),3.16 µM (active),3.55 µM (active),12.6 µM (active),3.98 µM (active),2.24 µM (active),inactive,inactive,–
CCc1cccc(N(C)C(N)=Nc2cccc3ccccc23)c1,–,–,–,inactive,3.16 µM (active),10 µM (active),12.6 µM (active),14.1 µM (active),–,0.631 µM (active),inactive,inactive,–
COC(=O)[C@@H](N)Cc1ccc(O)c(O)c1,–,–,–,inactive,–,14.1 µM (active),–,–,inactive,–,inactive,inactive,–
CN/C(=C\[N+](=O)[O-])NCCSCc1ccc(CN(C)C)o1,–,–,–,inactive,–,–,–,–,–,–,inactive,inactive,–
COc1ccc(CCN(C)CCCC(C#N)(c2cc(OC)c(OC)c(OC)c2)C(C)C)cc1OC (centres undefined),–,–,–,inactive,7.08 µM (active),6.31 µM (active),3.16 µM (active),–,3.55 µM (active),2.24 µM (active),inactive,inactive,–
CN(C)CC[C@@H](c1ccc(Br)cc1)c1ccccn1,–,–,–,inactive,–,–,–,inactive,–,1 µM (active),inactive,inactive,–
CN(C(=O)CCCOc1ccc2[nH]c(=O)ccc2c1)C1CCCCC1,–,–,–,inactive,7.08 µM (active),–,–,–,–,14.1 µM (active),inactive,inactive,–
NS(=O)(=O)c1cc2c(cc1Cl)NC(C1CC3C=CC1C3)NS2(=O)=O (centres undefined),–,–,–,inactive,inactive,inactive,inactive,inactive,inactive,inactive,inactive,inactive,–
CCc1c(C)[nH]c2c1C(=O)C(CN1CCOCC1)CC2 (centres undefined),–,–,–,inactive,inactive,inactive,inactive,inactive,–,–,inactive,inactive,–
Cc1cc(C)c(/C=C2\C(=O)Nc3ccccc32)[nH]1,–,–,–,inactive,–,–,inactive,inactive,inactive,–,inactive,inactive,–
CC1=C(C)C(=O)C(CCCCC#CCCCC#CCO)=C(C)C1=O,1.13% (inactive),-22.7%,-21.4%,inactive,2.24 µM (active),2.51 µM (active),8.91 µM (active),14.1 µM (active),10 µM (active),3.55 µM (active),–,–,–
CC(C)(C)NCC(O)c1cc(O)cc(O)c1 (centres undefined),–,–,–,inactive,inactive,inactive,inactive,inactive,inactive,inactive,inactive,inactive,–
O=C(O)CN(CCOCCOCCN(CC(=O)O)CC(=O)O)CC(=O)O,0.929% (inactive),-9.11%,-9.56%,inactive,inactive,inactive,inactive,inactive,inactive,inactive,–,–,–
Nc1ncn([C@@H]2O[C@H](CO)[C@@H](O)[C@H]2O)c(=O)n1,–,–,–,inactive,inactive,inactive,inactive,inactive,inactive,inactive,inactive,inactive,–
CCCN1C[C@H](CSC)C[C@@H]2c3cccc4[nH]cc(c34)C[C@H]21,–,–,–,inactive,11.2 µM (active),5.62 µM (active),11.2 µM (active),11.2 µM (active),–,4.47 µM (active),inactive,inactive,–
O=C(O)CCCCCCCC(=O)O,–,–,–,inactive,inactive,inactive,inactive,inactive,inactive,inactive,inactive,inactive,–
NC(N)=N/N=C/c1c(Cl)cccc1Cl,–,–,–,inactive,–,–,–,–,–,–,inactive,inactive,–
C[N+](C)(C)CCOC(=O)CCC(=O)OCC[N+](C)(C)C,–,–,–,inactive,inactive,inactive,inactive,inactive,inactive,inactive,inactive,inactive,–
CN1CCN(CC(=O)N2c3ccccc3C(=O)Nc3cccnc32)CC1,2.91% (inactive) and 6.38% (inactive) and 1.02% (inactive),–,–,inactive,inactive,inactive,inactive,–,inactive,inactive,inactive,inactive,1.33% (inactive)
CC(=O)OCC1=C(C(=O)O)N2C(=O)[C@@H](NC(=O)Cc3cccs3)[C@H]2SC1,–,–,–,inactive,–,inactive,inactive,inactive,inactive,inactive,inactive,inactive,–
CNCCCN1c2ccccc2CCc2ccccc21,–,–,–,inactive,–,–,–,–,–,–,inactive,inactive,–
CCN(CC)CCOCCOC(=O)C1(c2ccccc2)CCCC1,-1.81% (inactive) and 10.4% (inactive) and -0.577% (inactive),–,–,inactive,3.16 µM (active),–,–,–,2.24 µM (active),0.794 µM (active),–,–,-7.98% (inactive)
